Experimental data as given in ChEMBL document CHEMBL4513146, “CO-ADD screening of Karazin Kharkiv National University (Ukraine) compounds”.
Entries with a potency or affinity are not part of this list.

What follows are compounds tested on Escherichia coli. Settings: Concentration 32 ug.mL-1;; ASSAY_TEST Inhibition of Bacterial Growth; detection method Absorption (OD600); MEDIA CAMHB; plate type 384well; NBS; CORNING #3640; time 18 hr.

Structure (SMILES) | Inhibition [%]
COc1ccc(-c2cc3c4nnc(SCC(=O)Nc5ccccc5Cl)n4ccn3n2)cc1 | -8.41
CCOc1ccc(NC(=O)Cn2nc3c(SCc4ccc(Cl)cc4)nccn3c2=O)cc1 | -9.96
COc1ccc(CN(c2cc(C)cc(C)c2)S(=O)(=O)c2cccn3c(C)nnc23)cc1 | -2.42
O=C(Cn1nc2c(SCc3ccc(Cl)cc3)nccn2c1=O)Nc1ccccc1F | -0.33
CCCCc1ccc(NC(=O)Cn2nc3ccc(-c4ccc(C)c(C)c4)nn3c2=O)cc1 | -1.54
C=Cc1ccc(CN(c2ccc(F)cc2)S(=O)(=O)c2ccc3nnc(C)n3c2)cc1 | -7.93
CCC(C)NC(=O)Cn1nc2n(CCC(=O)NC3CCCCC3)c(=O)c3ccccc3n2c1=O (stereo not given) | -15
Cc1ccc(-n2ccn3c(=O)n(Cc4ccccc4Cl)nc3c2=O)cc1C | -7.32
COc1ccc(NC(=O)Cn2nc3nc(Nc4ccc(F)cc4)ccn3c2=O)cc1Cl | -9.75
Cc1ccccc1Cn1nc2c(=O)n(-c3ccc(Br)cc3)ccn2c1=O | 1.73
COc1ccc(NC(=O)Cn2nc3ccc(SC4CCCCC4)nn3c2=O)cc1OC | -2.79
Cc1cc(C)c(NC(=O)Cn2nc3c(SCc4ccc(Cl)cc4)nccn3c2=O)c(C)c1 | 0.78
CCc1cccc(NC(=O)Cn2nc3ccc(SC4CCCCC4)nn3c2=O)c1 | -0.36
Cc1nnc2ccc(S(=O)(=O)N(Cc3cccc(F)c3)c3cc(F)cc(F)c3)cn12 | -6.06
CCOc1ccc(-n2ccn3c(SCC(=O)Nc4cc(OC)cc(OC)c4)nnc3c2=O)cc1 | -3.15
